Bioassay records (PubChem)
This is a sample that favours compounds with a hit; in the whole collection about 10% have one here.
GPT2 inh = blocks human glutamate pyruvate transaminase 2. Q8TD30. Recombinant GPT2, coupled pyruvate oxidase/HRP Amplex Red fluorescence. Potency, µM (titrated, usually from 57.7 µM), for inactives: at the highest dose activity change, negative = inhibition, hits mostly inhibitors. 0.25% of 100,000 active. AID 1671188; note: nearly all actives have a fitted effect of over 60% in size
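Fluorescence of coupled pyruvate oxidase/HRP/Amplex Red system (50uM Amplex, 30 min, dark) reports pyruvate formed by GPT2. Enzyme reaction: 10ng/uL GPT2, 2mM L-alanine, 250uM a-KG, 30 min room temperature, pH 7.5; 50uM AOA control.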
Luciferase inh = Photinus pyralis luciferase inhibition. P08659. purified P. pyralis luciferase, luminescence, biochemical. Potency, µM (series often up to 115 µM), hits mostly inhibitors. 2.5% of 76,000 active. AID 1347043; note: nearly all actives have a fitted effect of over 65% in size
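FLuc 10nM, D-luciferin 10uM, ATP 10uM, Mg acetate 10mM, Tris acetate pH 7.5, Tween/BSA; cpd qHTS; enzyme added last; CCD luminescence.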
NIH3T3 tox = kills NIH 3T3 cells; NIH 3T3 viability, CellTiter-Glo ATP luminescence, 48-72 h; Potency, µM (doses to about 96.7 µM), for the others: at the highest dose activity change, negative = cytotoxicity, usual class: inhibitors; 4.3% of 94,000 active; AID 1345082; note: nearly all actives have a fitted effect of over 55% in size
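Cytotoxicity is measured as loss of cellular ATP: NIH 3T3 cells (400/well) are exposed to compound for 48 or 72 hr at 37 °C, then CellTiter-Glo luminescence is imaged after 10 min at room temperature.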
HEK293 tox = kills HEK 293 cells | HEK 293 viability, ATP luminescence (CellTiter-Glo), 48-72 h | Potency, µM (series often up to 115 µM), for the others: at the highest dose activity change, negative = cytotoxicity, usual class: inhibitors | 6.6% of 94,000 active | AID 1345083; note: nearly all actives have a fitted effect of over 60% in size
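CellTiter-Glo luminescence (cellular ATP) was read after 48 or 72 hr of compound exposure at 37 degree Celsius. Cells were HEK 293 plated at 250 cells/well.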
hNpr1 antagonist = blocks ANP-stimulated signaling of human Npr1 receptor; HEK293 hNpr1 GloSensor cGMP, ANP-stimulated luminescence; Potency, µM (top dose mostly 46.3 µM), for inactives: at the highest dose activity change, negative = inhibition, actives largely listed as inhibitors; 1.6% of 76,000 active; calls by dose curve; note: nearly all actives have a fitted effect of over 60% in size
Target sequence (P16066 whole entry, looked up): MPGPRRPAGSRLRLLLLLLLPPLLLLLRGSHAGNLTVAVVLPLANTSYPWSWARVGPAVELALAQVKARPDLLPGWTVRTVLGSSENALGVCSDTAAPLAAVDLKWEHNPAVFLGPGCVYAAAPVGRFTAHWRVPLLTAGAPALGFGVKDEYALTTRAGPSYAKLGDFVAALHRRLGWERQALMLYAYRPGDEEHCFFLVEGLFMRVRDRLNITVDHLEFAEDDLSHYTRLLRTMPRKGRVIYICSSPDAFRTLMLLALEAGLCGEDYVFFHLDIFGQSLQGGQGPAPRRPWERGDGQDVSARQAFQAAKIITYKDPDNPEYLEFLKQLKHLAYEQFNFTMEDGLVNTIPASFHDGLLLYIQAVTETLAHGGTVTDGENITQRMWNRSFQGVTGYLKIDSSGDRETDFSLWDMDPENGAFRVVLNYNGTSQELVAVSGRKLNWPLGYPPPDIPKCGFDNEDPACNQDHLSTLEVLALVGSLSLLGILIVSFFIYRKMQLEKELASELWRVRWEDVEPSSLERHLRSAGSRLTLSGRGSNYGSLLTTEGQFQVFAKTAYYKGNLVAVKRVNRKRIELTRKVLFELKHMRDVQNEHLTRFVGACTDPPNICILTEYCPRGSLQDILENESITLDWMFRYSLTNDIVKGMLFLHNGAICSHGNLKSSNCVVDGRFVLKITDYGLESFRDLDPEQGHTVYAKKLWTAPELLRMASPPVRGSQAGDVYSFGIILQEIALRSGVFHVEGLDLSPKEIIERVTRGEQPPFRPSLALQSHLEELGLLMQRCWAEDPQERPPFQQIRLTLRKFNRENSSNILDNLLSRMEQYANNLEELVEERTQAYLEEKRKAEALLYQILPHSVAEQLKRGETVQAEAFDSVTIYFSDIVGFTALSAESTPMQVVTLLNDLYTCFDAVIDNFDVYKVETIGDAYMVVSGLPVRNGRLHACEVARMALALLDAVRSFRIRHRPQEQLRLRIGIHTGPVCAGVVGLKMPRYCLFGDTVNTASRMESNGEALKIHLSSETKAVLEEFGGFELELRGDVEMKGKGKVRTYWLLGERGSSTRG
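Compound pre-incubated 30 min at room temperature on GloSensor-loaded HEK293 cells stably carrying hNpr1 and the pGS-40F cGMP biosensor. Stimulation uses hNppA at 0.1 nM final; luminescence is taken at baseline and 20 min post-agonist.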
Numbers without * were called inactive; i = inactive; ? = inconclusive; / = no result given; [ ] = another dose, or the depositor's remark. Unless noted, calls come from the whole dose curve; as a rule, active = well fitted curve in the direction sought with a large enough effect; inconclusive = small, poorly fitted or top-dose-only effect, or another doubt; inactive = no such curve, though single readings can be large; an effect the other way counts as inactive or inconclusive. % is set by controls: 0 for no effect and ±100 for the full control effect; potency is the fitted concentration of half-maximal effect.

SMILES	GPT2 inh	Luciferase inh	NIH3T3 tox	HEK293 tox	hNpr1 antagonist
Cc1nn(-c2ccccc2)c2c1C(C)N(C1CN(C(=O)c3ccc(Cl)cc3)C1)C2=O (configuration not stated)	/	/	-12%	-27%	/
CCOc1ccccc1NC(=O)N1CCCCCCNC(=O)[C@H]2CCC[C@H]21	i	i	-18%	?	5%
COc1ccc(-c2cc(-c3ccc4cn[nH]c4c3)cn3cncc23)cc1	i	?	79µM*	71µM*	-14%[70.6 µM]
CN1CCOc2c(C(=O)NCc3cnn(C)c3)cc(-c3cccnc3)cc21	3%[88.5 µM]	i	35µM*	?	-15%[70.6 µM]
COc1cccc(NC(=O)CC2CCCN(c3cnn(CC4CC4)c(=O)c3)C2)c1 (configuration not stated)	-4%	i	?	?	-1%
Cc1noc(-c2cn(C3CCN(C(=O)c4cccc(OC(F)(F)F)c4)CC3)nn2)n1	i	i	?	-23%	0%
COc1ccc(C(=O)Nc2ncc(-c3ccc(OC)nc3)c3c2OCC3)cc1	-29%[88.5 µM]	?	?	-21%[172 µM]	-11%[70.6 µM]
COc1ccc(NC(=O)c2ccc3c(c2)OCCN(c2ccccc2)C3)cn1	-20%[88.5 µM]	i	?	?	?
O=C(N[C@@H]1CCC[C@@H]1C(=O)N1CCCC1)c1ccncc1	i	i	i	i	0%
CCCCn1c(=O)c(C(=O)NCc2ccccc2)nc2cccnc21	i	/	?	?	/
O=C(C1CCOCC1)N1CC(c2nnc(-c3ccncc3)o2)C2(CCOCC2)C1 (configuration not stated)	-4%	i	?	-5%	-13%
COc1ccc(-c2cc(-c3cnn(C)c3)cn3cncc23)cc1	?	i	35µM*	?	-18%[70.6 µM]
O=C(NCc1ccccc1)c1ccccc1OC1CN(Cc2ccc(F)cc2)C1	1%	i	32µM*	?	-17%
O=C(NC1CCN(Cc2cccc(-c3ccc(F)c(F)c3)c2)CC1)c1ccccc1F	-2%	/	?	79µM*	/
CC1(c2ccccc2)N(Cc2cccnc2)C(=O)OC12CCN(C(=O)c1ccc(F)cc1)CC2 (configuration not stated)	i	i	?	i	0%
CCc1ccc(NC(=O)C2CCc3nc(N4CCN(C(=O)C(C)C)CC4)sc3C2)cc1 (configuration not stated)	i	i	-19%	?	-27%
COCCOC1CCN(C(=O)c2cccc(OC)c2)CC1	i	i	-1%	17%	4%
O=C(c1c(F)cccc1F)N(CC1CCOC1)C1CC1 (configuration not stated)	i	i	?	3%	0%
Cn1c(CNC(=O)C2CCCN(C(=O)c3ccccc3)CCC(=O)NCC2)nc2ccccc21 (configuration not stated)	1%	i	-10%	i	3%
Cc1ccc(-n2c(C3CCN(C(=O)c4ccc(C)nc4)CC3)n[nH]c2=O)cc1	i	i	25µM*	2%	3%
COCc1ccc2c(c1)c(OC(C)(C)C(=O)NCC[S+](C)(=O)[O-])nn2Cc1ccccc1	3%	i	35µM*	-26%	-1%
Cc1nc(-c2cn(C3CCCN(C(=O)COc4ccc(F)cc4)C3)nn2)no1 (configuration not stated)	0%	i	-3%	-6%	-1%
COc1ccc(CN2CCNc3cc(-c4ccccc4)ncc3C2)cc1	-9%[88.5 µM]	?	?	50µM*	-20%[70.6 µM]
Cc1c(Cl)cccc1NC(=O)C[C@H]1NC(=O)c2ccccc2NC1=O	2%	i	?	45µM*	2%
O=[S+]([O-])(NC1CCN(Cc2ccc(-c3ccsc3)cc2)C1)c1ccccc1 (configuration not stated)	i	/	?	?	/
SMILES	GPT2 inh	Luciferase inh	NIH3T3 tox	HEK293 tox	hNpr1 antagonist
O=c1[nH]c(C2CCCN(Cc3ccccn3)C2)nn1-c1ccccc1 (configuration not stated)	i	i	?	?	?
CC(C)NC(=O)N1CCN(c2nccc(Nc3ccccc3F)n2)CC1	i	/	?	25µM*	/
Cc1cnc(C2CCOCC2)n1CCNC(=O)C1(c2ccccc2)CCCC1	4%	i	i	i	1%
O=C(NC1CC1)C1c2ccccc2C(=O)N(C2CCCCC2)C12CCCCC2 (configuration not stated)	i	i	?	32µM*	-6%
O=[S+]([O-])(c1ccccc1)N1CCN(Cc2ccccc2-c2cccnc2)CC1	2%	/	?	35µM*	/
N#Cc1cccc(NC(=O)N[C@H]2CO[C@H]3[C@@H]2OC[C@@H]3Nc2nccc(-c3cccc(F)c3)n2)c1	-2%	i	?	?	-18%
Cc1noc(C)c1-c1cnc2n[nH]c(-c3ccccc3)c2n1	i	i	-27%[174 µM]	?	-14%[70.6 µM]
Cc1noc(C)c1-c1cc2cc(CNC3CC3)oc2c(NC2CCN(C)CC2)n1	?	i	?	40µM*	-2%[70.6 µM]
c1ccc(-c2cnc3n[nH]c(-c4ccccc4)c3n2)cc1	i	i	?	100µM*	-12%[70.6 µM]
OCCC1CCN(c2ccc(-c3nc(CCCc4ccccc4)no3)cn2)CC1	0%[11.5 µM]	i	1%	-19%	-17%
